Here are results for four compounds from PubChem BioAssay.

Calls of active or inactive are those of the source. Unless noted, how the calls were made is not given here.

For experiment [1], the system named is Wnt5a (protein binding on small-molecule microarray). Kind of experiment: Wnt5a binders on small-molecule microarray, primary screen, biophysical, 635/667 nm fluorescence (AID 1142).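 Further: fluorescence read at 667 nm with signal to noise per printed feature.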 To be noted: 635 nm fluorescence, higher = more signal.
Experiment [2] is described as follows: cell viability in Huh7 cells, primary screen, cytotoxicity control for HCV replication inhibitor project, CellTiter-Glo luminescence, basal, 48 h (AID 1143).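 Further: Huh7 hepatoma cells carrying a hepatitis C replication reporter with no stimulus; test concentration not given here.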 To be noted: Huh7 HCV replicon, higher = more signal, called active from +8 up or from −8 down. (ATP-based viability assays read luminescence as a measure of living cells.)
Experiment [3] in a line: P. aeruginosa biofilm formation inhibitors, primary screen, PAO1 strain, BacTiter-Glo luminescence, LB-PBS (AID 1144). To be noted: 12 h, higher = more signal.
Experiment [4] is described as follows: CREB reporter modulators without forskolin, primary screen, cell-based, PC12, CRE-LacZ reporter, unstimulated (AID 1145). The note with it: no forskolin, luminescence, 4.5 h, higher = more signal, called active from +8 up or from −8 down.
A short description of experiment [5]: CREB reporter modulators under forskolin, primary screen, cell-based, PC12, CRE-LacZ reporter, forskolin-stimulated (AID 1146).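 Further: PC12 cells with 6xCRE LacZ reporter stimulated by forskolin 10 µM; beta-galactosidase reporter signal reflecting CREB driven transcription.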 The note with it: luminescence, 4.5 h, higher = more signal, called active from +8 up or from −8 down.
The target in experiment [6] is Streptavidin (Streptomyces avidinii) (UniProt P22629). Nature of the experiment: streptavidin binders on small-molecule microarray, primary screen, artefact control for SMM compound annotation, biophysical, 635/667 nm fluorescence (AID 1147).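 Further: signal reflects streptavidin binding to arrayed compounds as a control protein.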 To be noted: streptavidin binding, higher = more signal.
The nature of experiment [7]: small-molecule binders of probe aInhba, primary screen, biochemical, small-molecule microarray, 635/667 nm fluorescence (AID 1148).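 Further: score merges 667nm spot fluorescence with signal-to-noise for antibody binding to printed compounds.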 The note with it: higher = more signal.
Experiment [8] concerns the target Torsin-1A (Homo sapiens) (UniProt O14656). Nature of the experiment: torsin A binders from cell lysate, primary screen, small-molecule microarray, wild-type, 635/667 nm (AID 1149). The note with it: COS7 hTOR1A-WT lysate, 635 nm fluorescence, higher = more signal.
For experiment [9] the target is unchanged. Kind of experiment: small-molecule binders of mutant TOR1A in lysate, primary screen, cell lysate, small-molecule microarray, COS7 lysate, 635/667 nm fluorescence (AID 1150).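 Further: score pools 667 nm emission and signal to noise measuring lysate protein binding.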 The note with it: COS7 hTOR1A mutant lysate, 635 nm fluorescence, higher = more signal.
Experiment [10] has as its system Sonic hedgehog protein (Shh). Nature of the experiment: small-molecule binders of Shh protein, primary screen, biochemical, small-molecule microarray, 635/667 nm fluorescence (AID 1151).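 Further: Shh protein binding to compounds spotted on small-molecule microarray slides; score combines spot fluorescence intensity with signal-to-noise across triplicate slides.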 To be noted: small-molecule microarray binding, 635 nm fluorescence; higher = more signal.
Experiment [11] is described as follows: E. coli DRC41 culture turbidity changes, primary screen, E. coli filamentation inducer project, strain DRC41, OD650, 48 h (AID 1152).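 Further: E. coli MC1000 strain DRC41 lacking acrAB efflux pump and sulA.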 The note with it: E. coli DRC41 (acrAB sulA), higher = more signal, called active from +8 up or from −8 down.
Experiment [12] in a line: small-molecule binders of probe aLefty1, primary screen, biochemical, small-molecule microarray, 635/667 nm fluorescence (AID 1153).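 Further: score merges spot fluorescence with signal-to-noise ratio from the scanned slide images.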 The note with it: higher = more signal.
A short description of experiment [13]: PSAC antagonists in infected red cells, primary screen, cell-based, P. falciparum Indochina, OD700, 1 h (AID 1154). To be noted: P. falciparum Indochina infected RBC osmotic lysis, higher = more signal, called active from +8 up or from −8 down.
Experiment [14] can be described thus: PSAC antagonists in infected red cells, primary screen, cell-based, P. falciparum Indochina, OD700, 2 h (AID 1155).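 Further: lysis reports solute entry through the parasite surface anion channel PSAC; channel blockers reduce lysis of infected cells.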 To be noted: P. falciparum Indochina infected erythrocytes, osmotic lysis OD700; higher = more signal, called active from +8 up or from −8 down.
The nature of experiment [15]: osmotic lysis modulators in infected erythrocytes, primary screen, PSAC antagonist project, cell-based, P. falciparum Indochina, OD700, 3 h (AID 1156). The note with it: higher = more signal, called active from +8 up or from −8 down.
Experiment [16] is described as follows: PSAC antagonists in infected red cells, primary screen, cell-based, P. falciparum Indochina, OD700, 18 h (AID 1157). The note with it: P. falciparum Indochina infected erythrocytes, osmotic lysis OD700, 18 h; higher = more signal, called active from +8 up or from −8 down.
Experiment [17] is described as follows: modulators of S6 phosphorylation in cells, primary screen, cell-based, A549, cytoblot, luminescence, serum-stimulated (AID 1158).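 Further: serum-stimulated A549 lung adenocarcinoma cells; signal is phosphorylated S6 detected by cytoblot immunostaining with HRP secondary.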 To be noted: A549 phospho-S6 cytoblot, 5 h, higher = more signal.
The target of experiment [18] is NADPH oxidase 2 (Homo sapiens) (UniProt P04839). Kind of experiment: NOX2-dependent H2O2 signal modulators, primary screen, NOX inhibitor project, cell-based, HEK293-NOX2, PMA-stimulated, Amplex Red fluorescence (AID 1159). Further: test concentration not given here. The note with it: 45 min, higher = more signal, called active from +8 up or from −8 down.
The target of experiment [19] is NADPH oxidase 4 (Homo sapiens) (UniProt Q9NPH5). Kind of experiment: NOX4-dependent H2O2 signal modulators, primary screen, NOX inhibitor project, cell-based, HEK293-NOX4, tetracycline-induced, Amplex Red fluorescence (AID 1160). The note with it: 45 min, higher = more signal, called active from +8 up or from −8 down.
Experiment [20] concerns the target NADPH oxidase 5 (Homo sapiens) (UniProt Q96PH1). Kind of experiment: NOX5-dependent H2O2 signal modulators, primary screen, NOX inhibitor project, cell-based, HEK293-NOX5, Amplex Red fluorescence (AID 1161). The note with it: HEK293-NOX5, ionomycin, 45 min, higher = more signal.

Chain of Streptavidin (Streptomyces avidinii) (P22629 whole entry, looked up): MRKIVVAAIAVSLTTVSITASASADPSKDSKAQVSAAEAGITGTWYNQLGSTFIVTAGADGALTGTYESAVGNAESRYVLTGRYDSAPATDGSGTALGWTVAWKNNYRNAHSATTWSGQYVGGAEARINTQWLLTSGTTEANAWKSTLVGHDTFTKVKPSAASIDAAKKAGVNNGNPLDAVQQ
Chain of NADPH oxidase 4 (Homo sapiens) (Q9NPH5 whole entry, looked up): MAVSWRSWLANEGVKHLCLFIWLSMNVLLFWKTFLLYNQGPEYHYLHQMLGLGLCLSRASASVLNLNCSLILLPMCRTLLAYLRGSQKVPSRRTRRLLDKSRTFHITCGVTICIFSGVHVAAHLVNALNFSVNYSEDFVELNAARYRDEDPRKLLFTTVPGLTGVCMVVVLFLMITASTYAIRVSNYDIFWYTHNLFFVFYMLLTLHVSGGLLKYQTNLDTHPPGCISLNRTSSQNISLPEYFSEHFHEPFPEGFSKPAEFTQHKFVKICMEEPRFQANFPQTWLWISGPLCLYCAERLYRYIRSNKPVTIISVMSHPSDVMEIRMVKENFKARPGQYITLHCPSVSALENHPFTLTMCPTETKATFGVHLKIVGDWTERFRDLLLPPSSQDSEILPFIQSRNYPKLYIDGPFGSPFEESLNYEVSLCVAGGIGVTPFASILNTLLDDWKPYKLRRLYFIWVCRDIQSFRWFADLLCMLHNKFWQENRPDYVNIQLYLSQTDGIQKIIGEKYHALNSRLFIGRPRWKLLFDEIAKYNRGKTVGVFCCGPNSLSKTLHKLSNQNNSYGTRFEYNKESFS
Chain of NADPH oxidase 2 (Homo sapiens) (P04839 whole entry, looked up): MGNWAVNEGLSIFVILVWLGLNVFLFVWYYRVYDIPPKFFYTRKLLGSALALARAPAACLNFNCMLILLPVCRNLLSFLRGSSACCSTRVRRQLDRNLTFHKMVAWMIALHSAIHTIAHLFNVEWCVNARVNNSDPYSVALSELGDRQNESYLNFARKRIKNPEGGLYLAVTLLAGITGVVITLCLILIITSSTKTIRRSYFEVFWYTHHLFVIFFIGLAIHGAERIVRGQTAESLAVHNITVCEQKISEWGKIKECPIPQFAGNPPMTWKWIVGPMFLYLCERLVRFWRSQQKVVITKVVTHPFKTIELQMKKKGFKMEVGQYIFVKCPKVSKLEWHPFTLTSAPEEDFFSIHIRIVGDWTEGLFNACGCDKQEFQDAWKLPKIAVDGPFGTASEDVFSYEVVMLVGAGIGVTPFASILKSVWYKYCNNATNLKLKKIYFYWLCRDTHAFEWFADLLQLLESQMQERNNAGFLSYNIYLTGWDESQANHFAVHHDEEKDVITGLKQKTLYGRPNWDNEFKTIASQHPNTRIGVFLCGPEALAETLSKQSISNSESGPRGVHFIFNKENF
Chain of NADPH oxidase 5 (Homo sapiens) (Q96PH1 whole entry, looked up): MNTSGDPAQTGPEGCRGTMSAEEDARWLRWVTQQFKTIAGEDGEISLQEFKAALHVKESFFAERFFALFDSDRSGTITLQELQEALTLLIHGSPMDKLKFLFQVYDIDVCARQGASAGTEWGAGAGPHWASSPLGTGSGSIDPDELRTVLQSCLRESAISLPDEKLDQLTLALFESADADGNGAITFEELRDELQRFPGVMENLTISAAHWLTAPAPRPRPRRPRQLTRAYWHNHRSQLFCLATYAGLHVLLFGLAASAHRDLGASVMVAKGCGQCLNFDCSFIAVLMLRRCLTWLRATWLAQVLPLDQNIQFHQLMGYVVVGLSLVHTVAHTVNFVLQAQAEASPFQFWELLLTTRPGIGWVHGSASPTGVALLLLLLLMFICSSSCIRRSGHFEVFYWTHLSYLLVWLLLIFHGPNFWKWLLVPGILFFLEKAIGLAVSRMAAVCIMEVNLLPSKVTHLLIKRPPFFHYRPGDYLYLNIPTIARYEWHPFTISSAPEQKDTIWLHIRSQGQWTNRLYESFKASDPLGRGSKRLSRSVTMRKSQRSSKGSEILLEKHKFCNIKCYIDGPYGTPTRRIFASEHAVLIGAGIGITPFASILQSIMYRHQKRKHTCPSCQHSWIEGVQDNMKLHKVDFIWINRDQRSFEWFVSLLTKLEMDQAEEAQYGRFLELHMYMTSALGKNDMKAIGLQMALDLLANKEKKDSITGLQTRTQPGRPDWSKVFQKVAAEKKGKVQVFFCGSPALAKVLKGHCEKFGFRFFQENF
Chain of Torsin-1A (Homo sapiens) (O14656 whole entry, looked up): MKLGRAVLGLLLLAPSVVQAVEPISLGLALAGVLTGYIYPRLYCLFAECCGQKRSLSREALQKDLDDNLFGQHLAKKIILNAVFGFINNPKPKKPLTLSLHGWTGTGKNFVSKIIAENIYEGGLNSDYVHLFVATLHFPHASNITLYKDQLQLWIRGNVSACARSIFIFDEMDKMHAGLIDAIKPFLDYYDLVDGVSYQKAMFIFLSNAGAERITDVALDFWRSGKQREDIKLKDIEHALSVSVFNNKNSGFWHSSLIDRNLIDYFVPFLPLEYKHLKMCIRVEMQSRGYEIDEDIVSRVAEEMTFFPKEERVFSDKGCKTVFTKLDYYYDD

As for `CC(CCC(=O)OC[C@H]1O[C@H](C#Cc2ccccc2)C=C[C@@H]1Oc1ccc(C)cc1)=NO[C@H](C)c1cn([C@@H]2COC[C@H]2O)nn1`, the composite z-score in experiment [1] was -0.0352; in [6], 0.197; in experiment [7], -0.101; in the experiment with Torsin-1A (Homo sapiens) [8], 0.587; with Torsin-1A (Homo sapiens) [9], 0.326; in [10] it was 0.39. In addition, the composite z-score in [12] was -0.191. Further, the z-score in experiment [2] is -0.783 (inactive); in experiment [3], -0.763 (inactive); in experiment [4] it was 3.17 (inactive); in experiment [5] it was -0.0087 (inactive); in experiment [11], -0.6 (inactive); in experiment [13], 26.8 (active). In addition, the z-score in experiment [14] is 3.78 (inactive); in [15], 1.38 (inactive); in [16], -0.643 (inactive); in [17], 1.2; in experiment [18], -2.39 (inactive); in [19], -0.358 (inactive). For the same compound, in [20], the z-score is -3.36.

`CC(=O)OC[C@H]1O[C@H](CC=NOC(C)CN2CCCCc3nc(C)c(C)cc32)C=C[C@@H]1OC(C)=O` (stereo not given in full): the composite z-score is 0.696 in experiment [1]; 1.87 in experiment [6]; -0.137 in [7]; 3.43 with Torsin-1A (Homo sapiens) [8]; 2.9 with Torsin-1A (Homo sapiens) [9]; 1.48 in experiment [10]. Also, in [12], the composite z-score came to 0.589. The z-score was -0.402 (inactive) in experiment [2]; 0.725 (inactive) in [3]; -0.157 (inactive) in experiment [4]; 0.278 (inactive) in experiment [5]; 0.0072 (inactive) in experiment [11]; 0.595 (inactive) in [13]. The z-score in experiment [14] is 0.324 (inactive); in experiment [15] it was 0.417 (inactive); in [16] it was 0.246 (inactive); in experiment [17], -0.626; in [18], -1.69 (inactive); in experiment [19], -0.695 (inactive). In addition, in [20], the z-score is -1.24.

As for `CC(C)CON=C1[C@H]2CCn3c(=O)n(C)c(=O)n3[C@H]2[C@H](O)[C@@H]2O[C@H]12`, the composite z-score in experiment [1] was 0.0208; in [6], 0.212; in experiment [7], -0.0405; in the experiment with Torsin-1A (Homo sapiens) [8], 0.558; with Torsin-1A (Homo sapiens) [9], -0.0543; in experiment [10], 0.637. Also, the composite z-score in [12] is -0.0559. In addition, the z-score in experiment [2] was 0.736 (inactive); in [3], -0.279 (inactive); in experiment [4] it was 0.252 (inactive); in experiment [5], -0.28 (inactive); in experiment [11], -0.0031 (inactive); in [13], -0.399 (inactive). Also, the z-score is -0.165 (inactive) in experiment [14]; -0.607 (inactive) in [15]; -0.162 (inactive) in [16]; -0.445 in [17]; -0.5 (inactive) in experiment [18]; 0.0343 (inactive) in [19]. Moreover, the z-score in [20] was -0.0469.

Regarding `CO[C@H]1COC(=O)CCC[C@H](C)[C@H](OC)COC(=O)CC=C[C@@H]1C`, the composite z-score is -0.225 in experiment [1]; 0.116 in experiment [6]; -0.154 in [7]; 1.78 with Torsin-1A (Homo sapiens) [8]; 1.64 with Torsin-1A (Homo sapiens) [9]; 1.79 in experiment [10]. In [12], the composite z-score was -0.0626. The z-score in experiment [2] is -1.15 (inactive); in experiment [3] it was -0.339 (inactive); in [4], -1.29 (inactive); in experiment [5] it was -0.46 (inactive); in [11] it was 0.928 (inactive); in [13], -0.972 (inactive). In addition, the z-score in experiment [14] is -1.26 (inactive); in [15], 0.232 (inactive); in experiment [16] it was -1.45 (inactive); in experiment [17], 1.18; in experiment [18], -0.0777 (inactive); in experiment [19], 0.862 (inactive). For the same compound, the z-score in experiment [20] amounted to 0.381.
